Screen size: about 370,000 compounds; about 6,800 (1.8%) were called active.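 Rule for the calls: active = activation above a cutoff set at the mean of all screened compounds plus 3 SD (cut at about 10% in these data); inactive = the rest.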 Shown is part of a subset that was picked to be rich in actives.

The assay deals with Nuclear hormone receptor DAF-12 (Heterodera glycines), GAL4 fusion. Description: hgDAF-12 GAL4 fusion reporter activation – cell-based, luminescence, HEK293, UAS-luciferase, primary screen (AID 687014).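 Note: 0% = DMSO wells and 100% = sodium butyrate wells.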 The note with it: HEK293 GAL4-hgDAF12 UAS-luciferase reporter, agonist luminescence; at 6.8 µM; stronger effect = higher value; normalized to butyrate control. In general terms: In a reporter assay the amount or activity of a reporter protein is the signal.
`c1csc(-c2nnc(COc3ncnc4sccc34)o2)c1`: the activation was 1.72% (inactive).

Turning to `COc1cccc(NC(=O)CN(C)C(=O)CSC(=S)N2CCCC2)c1`, the activation is 2.56% (inactive).

Consider `COC(=O)C[C@H]1C=C[C@@H](NS(=O)(=O)c2ccc(C)cc2)[C@@H](CO)O1`, for which the activation was 3.19% (inactive).

With `Clc1ccc2nc(CSc3ccccc3)cn2c1`, the activation is 15.8% (active).

Turning to `O=C(CSc1nnc2ccccn12)c1ccccc1`, the activation is 8.56% (inactive).

Regarding `COc1ccc(OC)c(/C=C/C(=O)c2ccc3c(c2)OCO3)c1`, the activation is -2.94% (inactive).

Regarding `O=C(Cc1ccccc1)Nc1ccc(C(=O)Nc2ccccc2C(=O)O)cc1`, the activation is 0.23% (inactive).

Consider `COC(=O)C1=C(C)N(Cc2ccc(F)cc2)C(=S)NC1c1cccc(Cl)c1` (stereo not drawn), for which the activation is -2.2% (inactive).

In the case of `CC(C)CNc1cccc2c1S(=O)(=O)N(Cc1cn(Cc3ccc(Cl)cc3)nn1)Cc1ccccc1O2`, the activation is 1.68% (inactive).

As for `Cn1c(NCc2cccnc2)nc2cc(-c3ccc(F)cc3)sc2c1=O`, the activation is 8.39% (inactive).

Regarding `CCOC(=O)[C@H]1CCC[C@@H](NS(=O)(=O)c2ccc(NC(C)=O)cc2)C1`, the activation is 1.29% (inactive).

With `O=C(O)c1n[nH]nc1-c1ccccc1`, the activation is -0.69% (inactive).

As for `O=C(CSc1nnc(COc2ccccc2)n1Cc1ccco1)c1ccc2ccccc2c1`, the activation was -0.51% (inactive).

`Cn1c(SCc2c(F)cccc2Cl)nnc1-c1cnccn1`: the activation is 8.5% (inactive).

Turning to `COc1ccc(CCC(=O)OCC(=O)Nc2ccc(C)c(S(=O)(=O)N(C)C)c2)cc1`, the activation is -1.79% (inactive).

Consider `COC(=O)c1cc(S(=O)(=O)N2CCN(C(=O)C3CCCO3)CC2)cn1C` (stereo not drawn), for which the activation was -0.48% (inactive).

As for `COCCCNC(=O)C[C@H]1C[C@@]2(C(=O)OC)C(=C[C@H](C(C)(C)C)O[C@@H]2C)N(Cc2ccc3c(c2)OCO3)C1=O`, the activation was 1.15% (inactive).

Turning to `O=C(c1cccc(C(F)(F)F)c1)N1CC[C@H]2[C@H](CCCN2Cc2cc(F)cc(F)c2)C1`, the activation is 1.35% (inactive).

On to `O=C(CN(C(=O)c1csnn1)c1cccc(Cl)c1)NC1CCCC1`, for which the activation was -1.27% (inactive).

With `C=CCN(C)CC#Cc1ccccc1`, the activation is -1.36% (inactive).

With `O=C1NC[C@H](CCCCN2C[C@H](Cc3ccccc3)N(Cc3ccccc3)C(=O)C2=O)N(CCc2ccc(O)cc2)C1=O`, the activation was 0.18% (inactive).

On to `O=C(CCS(=O)(=O)c1ccccc1)Nc1ccc(Cl)c(Cl)c1`, for which the activation was 5% (inactive).

`O=C(C(NS(=O)(=O)c1cccc2nsnc12)c1ccccc1)N1CCN(c2ccccc2)CC1` (stereo not drawn): the activation was 0.47% (inactive).

Turning to `COP(=O)(O)CNC(=O)OCc1ccccc1`, the activation was 2% (inactive).

On to `Cc1ccc2nc(-c3ccc(NC(=O)CN(C)S(=O)(=O)c4ccccc4)cc3)sc2c1`, for which the activation was 11.4% (active).

For `O=C(NCCc1csc(-c2ccccc2)n1)c1ccccc1F`, the activation was -3.44% (inactive).

Turning to `O=C(NCCCn1ccnc1)c1cc(-c2ccccc2)on1`, the activation was 46% (active).

On to `O=C(Nc1cc(Cl)cc(Cl)c1)OCCN1CCCC12CCC(c1ccccc1)CC2` (stereo not drawn), for which the activation was -0.4% (inactive).

Consider `COc1ccccc1C1C(C(N)=O)=C(C)Nc2nc(CCCO)nn21` (stereo not drawn), for which the activation was 0.62% (inactive).

Take `O=c1[nH]c(CCl)nc2cc(-c3ccc(Cl)cc3)sc12`: the activation is 12.9% (active).

As for `COC(=O)[C@H](C(C)C)N1CCc2nnn(Cc3ccc(C)cc3)c2-c2ccccc2S1(=O)=O`, the activation is 1.86% (inactive).

For the compound `Cc1ccc(-c2nnc(-n3nnc4ccccc43)c3ccccc23)cc1`, the activation was 0.07% (inactive).

Turning to `Clc1ccc(-c2cc(-c3ccccn3)on2)c(Cl)c1`, the activation was 11.2% (active).

Take `O=C(NN=Cc1ccccc1)c1ccccc1`: the activation is 12.9% (active).

`O=C(CCS(=O)(=O)c1cccc2nsnc12)N1CCN(c2ccccc2F)CC1`: the activation was 0.1% (inactive).

On to `O=C(OCc1nnc(-c2ccccc2)o1)c1ccc2c(c1)C(=O)N(CCc1ccccc1)C2=O`, for which the activation was -0.76% (inactive).

Take `O=C(OCC#CCSc1nnc(-c2ccco2)o1)c1ccc(F)cc1`: the activation is -3.04% (inactive).

On to `CN(CCO)c1cccc2c1S(=O)(=O)N(Cc1cn(Cc3ccc(C(F)(F)F)cc3)nn1)Cc1ccccc1O2`, for which the activation was 4.36% (inactive).

Take `CCCNC(=O)C1CC(=O)N(c2ccc(OCc3ccccc3)cc2)C1` (stereo not drawn): the activation was 11% (active).

As for `O=C1C(C=NCC2CCCO2)=C(O)c2ccccc21` (stereo not drawn), the activation was 13.2% (active).

`CN(C)c1ccc(/C=N/NC(=O)c2ccc(Cn3cc(Br)cn3)o2)cc1`: the activation was 5.9% (inactive).

As for `O=C(CNC(=O)c1ccccc1F)c1ccc(Br)cc1`, the activation was 11.4% (active).

Turning to `O=C(CSc1nc2ccccc2n1Cc1ccccc1)NNC(=S)Nc1ccccc1`, the activation was -0.74% (inactive).

For `Cc1ccsc1C(=O)NC1CCCCC1C` (stereo not drawn), the activation is -0.72% (inactive).

Consider `Brc1ccc(-c2nnc(-c3ccccc3)o2)o1`, for which the activation was 11.2% (active).

Regarding `CC(Sc1nnc(Cc2ccc([N+](=O)[O-])cc2)o1)C(N)=O` (stereo not drawn), the activation is -0.65% (inactive).

Take `CCSc1nnc(NC(=O)c2ccc(C)cc2)s1`: the activation was 14.4% (active).

`COC(=O)C1=C(C)NC(=S)NC1c1ccc(OC)cc1` (stereo not drawn): the activation is 0.66% (inactive).

In the case of `CC(C)n1c(=O)[nH]c2cc(C(=O)Nc3ccccc3)ccc21`, the activation is 13.3% (active).

As to `CC(=O)c1c(Nc2ccccc2)sc(C(=O)c2ccccc2)c1C`, the activation was 4.88% (inactive).

Turning to `O=S1(=O)c2ccc(Br)cc2OC[C@H](Cc2ccccc2)N1Cc1cn(Cc2ccccc2)nn1`, the activation is -1.13% (inactive).

Regarding `CC(C)(C)C(c1nc2ccccc2[nH]1)n1c(Cc2csc3ccccc23)nc2ccccc21` (stereo not drawn), the activation is 6.72% (inactive).

As to `CCC(=O)OCCCN1C(=O)CCC12CCC(c1ccccc1)CC2` (stereo not drawn), the activation was -0.73% (inactive).

In the case of `CC(=O)Nc1ccc(OC[C@@H](O)CN2CCC(C(O)(c3ccccc3)c3ccccc3)CC2)cc1`, the activation was 2.46% (inactive).

As for `CC(C)c1ccc(C(=O)NCCCc2ccccc2)cc1`, the activation is 9.47% (inactive).

`C/C(=N\NC(=S)NC1CCCCC1)c1ccc(C)o1`: the activation was 3.96% (inactive).

With `CCCCSc1nnc(-c2ccc(C)cc2)o1`, the activation is 8.59% (inactive).

Take `CC(=NNC(=S)N1CCCCCC1)c1ccccn1`: the activation is 2.43% (inactive).

(Values after PubChem BioAssay AID687014 (The Scripps Research Institute Molecular Screening Center, 2013).)
